Results with a measured potency or affinity are listed apart. Active and inactive are the calls of the source. The rule behind the calls is not given here.

Consider 38 compounds from PubChem BioAssay AID686928 (Broad Institute, 2013).

This assay is described as follows: human cervical cancer cell viability loss – 24 h, plate reader, dry powder, cytotoxicity control, dose response (AID 686928). The conditions noted are these: HeLa cytotoxicity; series mostly up to 80 µM.
Take `O=C(Nc1nnc(-c2ccc3c(c2)OCCO3)o1)C1CC1`: the call was inactive. Take `O=C(Nc1nnc(-c2ccc3c(c2)OCCO3)o1)C1CCC1`: the outcome was inactive. Regarding `CCn1nnnc1NC(C)c1ccc(N2CCCC2)cc1` (stereo not drawn), the call was inactive.

`Cc1ccc2cc3c(NC(=O)Cc4ccco4)nn(C)c3nc2c1`: the result was inactive. To `Cn1nc(NC(=O)c2ccco2)c2ccccc21` belongs “inactive”; to `Cn1nc(NC(=O)c2ccco2)c2cccnc21`, “inactive”; to `O=C(Nc1nnc(-c2ccc3c(c2)OCCO3)o1)C1CCCCC1`, “inactive”. Under `O=c1nc(Cc2ccccc2)n(-c2cccc(Cl)c2)c2ccccc12` stands “inactive”. As for `Cc1ccc2cc3c(NC(=O)c4ccccn4)nn(C)c3nc2c1`, the compound was called inactive.

Take `O=C(O)c1ccccc1Nc1cccc(Cl)c1`: the outcome was inactive. For `O=c1ncn(-c2ccccc2Cl)c2ccccc12`, the result was inactive.

Regarding `O=c1ncn(-c2cccc(F)c2)c2ccccc12`, the result was inactive. As for `Cc1ccc2cc3c(NC(=O)c4ccc(C)o4)nn(C)c3nc2c1`, the result was inactive. Turning to `O=C(Cc1ccc(-c2ccccc2)cc1)NC1COC1`, the call was inactive. Consider `Cc1ccc2c(c1)c(=O)ncn2-c1cccc(Cl)c1`, for which the compound was classed as inactive.

For the compound `O=c1ncn(-c2cccc(Cl)c2)c2ccccc12`, the compound was classed as inactive. Turning to `O=c1ncn(-c2cccc(Cl)c2)c2cccc(Cl)c12`, the outcome was inactive. To `CCn1nnnc1NCc1ccc(C(C)C)cc1` belongs “inactive”; to `CCn1nnnc1/N=C/c1ccc(N2CCCCC2)cc1`, “inactive”; to `O=c1ncn(-c2ccc(Cl)c(Cl)c2)c2ccccc12`, “inactive”. For the compound `O=C(Cc1ccc(-c2ccccc2)cc1)NC1CNC1`, the outcome was inactive. In the case of `Cc1ccc2cc3c(NC(=O)C4CCCC4)nn(C)c3nc2c1`, the compound was called inactive. With `O=c1ncn(-c2cccc(Cl)c2)c2ccc(Cl)cc12`, the compound was called inactive. To `COc1ccc(-c2nnc(NC(C)=O)o2)cc1` belongs “inactive”; to `C(=N\c1nnc(-c2ccc3c(c2)OCCO3)o1)/c1ccccc1`, “inactive”; to `Cc1cccc(-n2cnc(=O)c3ccccc32)c1`, “inactive”. Consider `O=C(Nc1nnc(-c2ccc3c(c2)OCCO3)o1)C1CCCC1`, for which the outcome was inactive.

Turning to `Cc1cc(F)cc2nc3c(cc12)c(NC(=O)c1ccco1)nn3C`, the compound was classed as inactive. Under `CCOC(=O)c1ccccc1Nc1cccc(Cl)c1` stands “inactive”; under `O=S(=O)(Nc1nnc(-c2ccc3c(c2)OCCO3)o1)c1ccc(Cl)cc1`, “inactive”; under `Cn1nc(NC(=O)c2ccco2)c2cc3ccc(C(C)(C)C)cc3nc21`, “inactive”. In the case of `COc1ccc(S(=O)(=O)Nc2nnc(-c3ccc4c(c3)OCCO4)o2)cc1`, the compound was classed as inactive. Take `O=C(CC1CCCCC1)Nc1nnc(-c2ccc3c(c2)CCCC3)o1`: the call was inactive. For `O=c1ncn(-c2cc(Cl)cc(Cl)c2)c2ccccc12`, the compound was classed as inactive.

Take `COc1cccc(-c2nnc(NC(=O)C3CCCCC3)o2)c1`: the result was inactive.

Consider `O=C(Nc1nnc(-c2ccccc2Cl)o1)C1CCCCC1`, for which the call was inactive.

As to `O=C(Cc1ccc(-c2ccccc2)cc1)N[C@@H]1CCOC1` (racemic), the result was inactive. For `O=C1C(=O)N(Cc2ccccc2Cl)c2ccccc21`, the compound was classed as inactive.
